Consider 40 compounds from PubChem BioAssay (Tox21).

Structures are written as SMILES. Records with an inconclusive call do not appear. A call without a number means that no potency is given here. Values without a mark were called inactive. Active and inactive are the calls of the source. The call rests on the fitted dose curve; in most records, active means well fitted activation curve with a large enough effect in the repeat runs; inconclusive means weak or mixed curves; inactive means flat fitted curve, though single readings scatter.
Potency means the concentration at half of the fitted maximal effect.

The nature of the experiment: A CellTox Green Cytotoxicity Assay to monitor cytotoxicity in HEK293 cells - 24 hour (AID 1224875). Further: nearly all actives have a fitted effect of over 45% in size. The settings on record: CellTox Green fluorescence; series mostly up to 76.8 µM. The source says:
National Center for Advancing Translational Sciences [NCATS]
NIH Chemical Genomics Center [NCGC]
U.S. Environmental Protection Agency [EPA]
National Institutes of Environmental Health Sciences [NIEHS]
National Toxicology Program [NTP]
Cell-based models are critical for drug discovery. Determining the natural cytotoxic effects resulting from test compounds is an essential research activity. A CellTox Green Cytotoxicity Assay to monitor cytotoxicity in real time of continues cell culture during 40 hours of the compound treatment was used to screen Tox21 10K library compounds in Hek293 cells. CellTox Green Cytotoxicity Assay is a nonlytic, homogeneous, biofluorescent method to measure cytotoxicity in cell culture after experimental manipulation. The assay system uses a proprietary asymmetric cyanine dye that is excluded from viable cells but preferentially stains the dead cell's DNA. […] Viable cells produce no appreciable increases in fluorescence. Therefore, the fluorescence signal produced by the binding interaction with dead cell DNA is proportional to cytotoxicity.
The mixture of Hek293 cell suspension and reagents were dispensed at 600cells/6 ul/well in 1536-well tissue culture treated black solid bottom plates using a Multidrop dispenser. After the assay plates were incubated at a 37 C/5% CO2 incubator for 5 hours, 23 nL of compounds dissolved in DMSO, positive and negative controls was transferred to the assay plate by a pintool work station. The plates were incubated at 37 C for 40 hours. The fluorescence intensity were measured at 0h, 8h, 16h, 24h, 32h and 40h time points using ViewLux plate reader during compound treatment.
For `CNC(=O)Oc1cccc(C(C)C)c1`, the Potency entry is “inactive”.

Turning to `CC(C)(C)NCC(O)c1cc(Cl)c(N)c(Cl)c1` (stereo not given), the Potency entry is “inactive”.

For `COc1cc(OC)nc(Sc2cccc(Cl)c2C(=O)O)n1`, the Potency entry is “inactive”.

`CCC(C)n1c(=O)[nH]c(C)c(Br)c1=O` (stereo not given): the Potency result is “inactive”.

For `COc1cccc(C(=O)NN(C(=O)c2cc(C)cc(C)c2)C(C)(C)C)c1C`, the Potency result is “inactive”.

Take `NC1=NC(=O)C(c2ccccc2)O1` (stereo not given): the Potency result was “inactive”.

`O=C(CCN1CC1)OCC(CO)(COC(=O)CCN1CC1)COC(=O)CCN1CC1`: the Potency result was “inactive”.

`CN1CCC(N(Cc2ccccc2)c2ccccc2)CC1`: the Potency result is “inactive”.

In the case of `CNC(=O)O/N=C(\C)SC`, the Potency entry was “inactive”.

Take `N#Cc1ccncc1`: the Potency result was “inactive”.

In the case of `O=C1OC(CCN2CCCCC2)OC1(c1ccccc1)c1ccccc1` (stereo not given), the Potency entry was “inactive”.

Regarding `CCCCCCBr`, the Potency entry was “inactive”.

Take `O=C1c2ccccc2C(=O)c2ccccc21`: the activity change was 6.87% [at 15.8 µM, stronger effect = higher value].

As for `CCC1(c2ccccc2)C(=O)NC(=O)NC1=O`, the Potency entry is “inactive”.

With `CCN(Cc1ccc(Cl)nc1)/C(=C/[N+](=O)[O-])NC`, the Potency result is “inactive”.

As to `CCS(=O)(=O)C(C)(C)S(=O)(=O)CC`, the Potency result was “inactive”.

Take `Oc1c(Cl)cccc1Cl`: the Potency result is “inactive”.

With `CN(N=O)C(N)=O`, the Potency entry is “inactive”.

Regarding `O=C(Cc1ccccc1)OCc1ccccc1`, the Potency result is “inactive”.

Consider `CC1CN1P(=O)(N1CC1C)N1CC1C` (stereo not given), for which the Potency result was “inactive”.

As to `COc1cccc2c1cc([N+](=O)[O-])c1c(C(=O)O)cc3c(c12)OCO3`, the Potency result is “inactive”.

Regarding `N#Cc1c(Cl)cccc1Cl`, the Potency entry was “inactive”.

For `Cc1cnc[nH]1`, the Potency entry is “inactive”.

In the case of `O=c1oc2ccccc2c(O)c1C1CCCc2ccccc21` (stereo not given), the Potency result is “inactive”.

Take `O=P(O)(Oc1ccccc1)Oc1ccccc1`: the Potency result was “inactive”.

For the compound `CCOP(=S)(OCC)SCSP(=S)(OCC)OCC`, the Potency entry was “inactive”.

For the compound `CC1(C)CON(Cc2ccccc2Cl)C1=O`, the Potency entry is “inactive”.

Take `COC(=O)C(c1ccccc1)C1CCCCN1` (stereo not given): the Potency entry is “inactive”.

Turning to `C[N+](=O)[O-]`, the Potency entry was “inactive”.

As for `CCN(CC)c1nc(C)cc(OP(=S)(OC)OC)n1`, the Potency entry is “inactive”.

For `CC(C)CC(N(C)C)C1(c2ccc(Cl)cc2)CCC1` (stereo not given), the Potency was 23.9 µM (active).

As to `C[C@]12CC[C@H]3[C@@H](CCC4=CC(=O)CC[C@@]43C)[C@@H]1CC[C@@H]2C(=O)O`, the Potency entry was “inactive”.

With `Fc1ccc(C2(Cn3cncn3)OC2c2ccccc2Cl)cc1` (stereo not given), the Potency result is “inactive”.

Take `COc1cc(OC)nc(NC(=O)NS(=O)(=O)c2ncccc2C(=O)N(C)C)n1`: the Potency result was “inactive”.

As for `Cc1nc(N)nc(N)n1`, the Potency result is “inactive”.

As to `COC(=O)COc1ccc(Cl)cc1Cl`, the Potency result was “inactive”.

As to `O=C(N[C@H]1CN2CCC1CC2)c1cc2ccoc2cn1`, the Potency entry is “inactive”.

As for `CC(CC(C#N)(c1ccccc1)c1ccccc1)N(C)C` (stereo not given), the Potency result is “inactive”.

As for `CS(=O)(=O)c1cc(C(F)(F)F)ccc1C(=O)c1cnoc1C1CC1`, the Potency entry was “inactive”.

As to `COC(=O)c1c(C(F)F)nc(C(F)(F)F)c(C2=NCCS2)c1CC(C)C`, the Potency result is “inactive”.
